In ChEMBL document CHEMBL3988442, “University of Dundee, Small-Polar-MMV Screening Library” (2021):
Screen size: about 53,000 compounds; about 900 (1.7%) showed an effect of 50% or more. For the sample, strong results were picked, then their nearest neighbours and some compounds at random.

system: Mycobacterium tuberculosis; test: Cornell - Phenotypic assay to identify agents that inhibit growth of Mycobacterium tuberculosis; assay type: functional; design: scale not given: direction of the effect not stated beside the values; settings: 10 mM as filed; unlikely as a test dose

Row | Compound | Percent Effect [%]
1 | CCn1cnnc1CNC(=O)N1CCN(c2cccs2)CC1 | -10.74
2 | CCS(=O)(=O)N1CCc2ccc(NC(=O)Nc3cccc(C#N)c3)cc21 | 83.89
3 | COc1ccc(OC(F)F)c(NCC(=O)NCC(=O)N2CCCC2)c1 | 14.52
4 | COCCOc1ccc(NCc2cccc3cn[nH]c23)cn1 | 0.8667
5 | O=C(CN(Cc1ccccc1)CC1CCOCC1)Nc1nccs1 | 42.61
6 | COC(=O)COn1c(SCC(=O)OC)nc2ccccc2c1=O | 102.5
7 | COCc1cc(CNCc2c(C)n(CC(N)=O)c3ccccc23)n[nH]1 | 35.48
8 | Cc1ccc(C(=O)N2CCOC(c3ncc(CN(C)C)[nH]3)C2)cc1F (configuration not stated) | 14.93
9 | Cc1nn(C)c(N(C)C)c1CNCc1ccnn1C | 46.97
10 | CNS(=O)(=O)c1ccc(C(=O)NC2CCOc3ccccc32)o1 (configuration not stated) | 7.684
11 | COc1cc(CN2CCN(c3cccc(OC)c3)C(=O)C2)cc(OC)c1 | 8.627
12 | O=C(Nc1cccs1)N1CC(c2nc(C3CC3)no2)C1 | 107.8
13 | c1ccc(-c2nc3c(c(NCCc4c[nH]cn4)n2)CCNC3)cc1 | 96.35
14 | CNc1ncc(CN(C)c2nccc(CCC(F)(F)F)n2)cn1 | 50.32
15 | CC(C)(C)OC(=O)N1CCn2c(nnc2C2CCCNC2)C1 (configuration not stated) | -27.32
16 | Cc1cc2c(cc1Cl)C=CC1(CCN(C(=O)N3CCOCC3)CC1)O2 | 23.79
17 | N#Cc1c(Cl)nsc1NCc1ccc(N2CCCC(C(N)=O)C2)cc1 (configuration not stated) | 80.86
18 | CC(=O)c1cccc(NC(=O)Cn2nc(-c3cccs3)oc2=O)c1 | -19.71
19 | Cc1oncc1C(=O)N1CCOCC2(CCN(c3ccccn3)C2)C1.O=C(O)C(F)(F)F (configuration not stated) | -11.19
20 | COc1cccc(CN2CCCCCC2c2cccs2)c1OC (configuration not stated) | 35.04
21 | CCCN1C(=O)CC(N2CCN(c3ccc(F)cc3)CC2)C1=O (configuration not stated) | -5.623
22 | CC(C)n1ccc(-c2cc(C(=O)N3CCN(C)CC3)c3ccccn23)n1.O=C(O)C(F)(F)F | -46.58
23 | Cc1nnc(C2CCN(C(=O)c3ccc(-n4cccc4)cc3)CC2)s1 | 34.12
24 | O=C(C1CCN(c2ccnc3ccc(Br)cc23)CC1)N1CCOCC1 | -18.98
25 | CCc1ccccc1OC1CN(C(=O)c2ccnc(OC)c2)C1 | 66.55
26 | CNc1cccc(C2CN(C(=O)c3c[nH]cn3)CCO2)n1 (configuration not stated) | 6.6

Row | Compound | Percent Effect [%]
27 | NS(=O)(=O)c1cccnc1NCc1ccco1 | 9.166
28 | CCn1cnnc1CNC(=O)c1cc(Cl)ccc1I | 10.82
29 | Cc1cc2nc(C(C)C)cc(N3CCSCC3)n2n1 | -12.34
30 | Cc1cccc(NC(=O)NC2CCC3(C2)OCCO3)c1Cl (configuration not stated) | 24.64
31 | CC(C)(CC(=O)Nc1cccc(Oc2ccccn2)c1)C(=O)O | -19.67
32 | CCn1cc(NC(=O)NC(CO)Cc2c[nH]c3ccccc23)cn1 (configuration not stated) | -8.114
33 | c1csc(N2CCN(c3ncnc4sccc34)CC2)n1 | 8.465
34 | CC1(Cc2ccc(F)cc2)Cc2cc(C(=O)NCCO)ccc2O1 (configuration not stated) | 0.603
35 | CCCn1cc(NC(=O)Nc2ccc(F)c(C(=O)NC)c2)cn1 | 69.43
36 | COc1ccc(-n2c(SC)nc(O)c(Cc3ccccc3)c2=O)cc1 | 13.52
37 | CS(=O)(=O)N1CC(c2nc(N)ncc2-c2ccc(F)cc2)C1 | 26.29
38 | CC(C)c1nc(S(=O)(=O)N(C)c2ccc(F)cc2)c[nH]1 | 0.9821
39 | CCOC(=O)Cn1ccc(NC(=O)Cc2ccccc2F)n1 | 99.82
40 | COc1ccccc1OC1CCN(c2nccc(N)n2)CC1 | -15.16
41 | O=C(NCCNC(=O)c1scnc1Cl)c1cccs1 | -53.65
42 | O=C(c1cc(F)ccc1O)N1CCN(C2CCOCC2)CC1 | 23.2
43 | Cc1nn(C)cc1CN1CCN(CC2(c3ccccc3)CC2)CC1 | 18.35
44 | N#Cc1ccc(S(=O)(=O)N2CC(CC(=O)O)c3ccccc32)cc1 (configuration not stated) | 19.47
45 | CC(=O)N1CCC(c2noc(C3CCC(=O)N3)n2)CC1 (configuration not stated) | 5.586
46 | Cc1cccc(SC2CCN(C(=O)CCCS(N)(=O)=O)CC2)c1 | 37.58
47 | Cc1cc(C)n(C2=NC(NCCC(C)C)c3c(sc4c3CCCC4)N2)n1 (configuration not stated) | 1.366
48 | Oc1ccc(Cl)cc1CNCc1cccc(C(F)(F)F)c1 | 70.21
49 | CNCC(=O)N1CCC(c2cccc(Oc3ccccc3)n2)CC1 | 5.467
50 | COCc1nc(C(=O)N2CCCC2c2noc(C)n2)cs1 (configuration not stated) | -28.82
51 | CN(C)CC(=O)N1CCCC1c1ccccn1 (configuration not stated) | -4.262
52 | Cc1cc(CNCc2c(C)n(CC(C)C)c3ccccc23)[nH]n1 | 57.75

Row | Compound | Percent Effect [%]
53 | O=C1C(Nc2nccn3cnnc23)CCN1c1cccc(Cl)c1 (configuration not stated) | -12
54 | CCn1c(C2CCCN2Cc2noc(C(C)(C)C)n2)nc2ccccc21 (configuration not stated) | 13.86
55 | CN1CCCC(c2nnc3n2CCN(S(=O)(=O)c2ccccc2Cl)C3)C1 (configuration not stated) | 2.1
56 | COCCN1CCN(Cc2cccc(C(=O)N(C)C)c2)CC1 | -27.32
57 | O=C(CNc1cc(-n2cnnn2)ccc1F)Nc1ccccc1Cl | 96.42
58 | Cc1nc(CNCc2cccc(OC34CCCN(CC3)C4)c2)n[nH]1 (configuration not stated) | 22.09
59 | O=C(CN1CC(c2nc(C3CC3)no2)C1)N1CCOCC1.O=C(O)C(=O)O | 59.8
60 | O=C(c1cc(-c2cccs2)on1)N1CCCCC1Cn1cccn1 (configuration not stated) | 6.3
61 | Cn1ccnc1CN1CCCN(C(=O)c2cccc(CC#N)c2)CC1 | -5.317
62 | Cc1nc(C)c(C(=O)N2CCc3cc(F)ccc3C2C)o1 (configuration not stated) | -6.74
63 | CN(CCC(F)(F)F)Cc1nc2ccccc2c(=O)[nH]1 | 7.133
64 | CC(=O)Nc1nc(C(=O)N2CCC(Nc3cccnn3)CC2)cs1 | -42.9
65 | O=C(O)CC(O)(CC(=O)O)C(=O)O.c1ccc([C@@H]2CN(Cc3ccncc3)C[C@H]2c2cc[nH]n2)cc1 | 17.96
66 | Cc1ncc(CNC(=O)CCc2cccs2)c(C2CCCN2C)n1 (configuration not stated) | -2.251
67 | O=S(=O)(NCCCn1cncn1)c1ccc2c(c1)OCCO2 | -20.65
68 | O=C(C1CCOCC1)N1CCC(O)(Cn2ccc3ccncc32)CC1 | -3.808
69 | O=c1oc2ccccc2n1CCN(CC1CCOC1)C1CC1 (configuration not stated) | 23.76
70 | COc1ccc(-c2nc(CN3CCCC(OC)C3)c(C)o2)c(F)c1 (configuration not stated) | 56.05
71 | Cc1cc(C)n(C2CCCN(C(=O)c3ccc(N(C)C)nc3)C2)n1 (configuration not stated) | -19.67
72 | COC1(CNC(=O)c2ccoc2)CCSC1 (configuration not stated) | -5.057
73 | Cc1ccc(CN2CCN(c3ccc(F)cn3)CC2=O)cc1C | 39.83
74 | CC(C)C(NC(=O)c1nc(N2CCOCC2)ncc1Cl)c1cccs1 (configuration not stated) | 19.79
75 | COC(=O)C(NC(=O)c1ccco1)c1cc(F)ccc1F (configuration not stated) | 104.5
76 | CCOC(=O)c1cc(C(C)(O)CCC=C(C)C)on1 (configuration not stated) | 106.6
77 | CCC(CO)(CO)NC(=O)C1CCC(=O)N(CCc2ccccc2)C1 (configuration not stated) | 9.017
78 | Cc1nonc1OCCNC(=O)COc1ccc(F)cc1F | 26.66

Row | Compound | Percent Effect [%]
79 | Cc1cnc(C)c(N2CCC(C(=O)O)(n3ccc(C(C)(C)C)n3)CC2)n1 | 5.905
80 | CN(C)c1cc2c(nn1)CCN(C(=O)C1CCc3ccccc31)C2 (configuration not stated) | -36.17
81 | O=C(Nc1cccs1)NC(CCCO)c1ccccc1 (configuration not stated) | 101.4
82 | Cc1cc(=O)[nH]c(-n2nc(C3CC3)cc2N)n1 | 39.12
83 | COCC(=O)NCc1ccc(-c2ncncc2C(=O)N(C)C)cc1 | 50.66
84 | CN(CCNC(=O)c1cnc(-c2ccccc2)nc1)S(C)(=O)=O | -18.18
85 | Cc1ncc(C(=O)OCC2CCN(c3ccccc3)C2)s1 (configuration not stated) | -13.58
86 | Cc1nc(N2CCC(CC(=O)N3CCCC3)CC2)c2cnn(C)c2n1 | 3.468
87 | Cc1nc(C)c(C(=O)N2CCc3ccc(F)cc3C2C)o1 (configuration not stated) | 37.91
88 | CCC(C)NC(=O)NCc1cc2n(n1)CCCN(C1CCCCC1)C2 (configuration not stated) | -10.73
89 | COCCN1CCN(Cc2nc(-c3ccoc3)no2)CC1 | -27.89
90 | Nc1cc(N2CCCC(COc3ccc(F)cc3)C2)nc(N)n1 (configuration not stated) | -4.088
91 | CCS(=O)(=O)N1C[C@H]2CN(CC3CC3)C(=O)[C@H]2C1 | -29.96
92 | CN(Cc1cccs1)C1CCC[C@@H]2CN(C(=O)c3cccn3C)C[C@H]12 (some centres not stated) | 28.44
93 | Cc1ccccc1CCCN1CCS(=O)(=O)CC1C (configuration not stated) | 46.6
94 | Cc1nc(C(=O)Nc2cccnc2)c(C(C)C)s1 | 51.63
95 | CCC(C)NC(=O)Nc1cccc(OCCCC#N)c1 (configuration not stated) | -0.4736
96 | Cl.Cl.O=C(CN1CCN(CC(O)C2CC2)CC1)NCc1ccc(F)cc1 (configuration not stated) | 12.18
97 | CCNC(c1cccnc1)c1ccc(F)c(C)c1 (configuration not stated) | -53.96
98 | O=C(C[S+]([O-])Cc1csc(C2CCCC2)n1)Nc1ccccc1 (configuration not stated) | 105.1
99 | CCCSc1ncccc1C(=O)NCc1ccc(N(C)C)cc1 | -11.44
100 | CC(=O)c1ccc(NC(=O)NCc2cccc(N(C)C)n2)cc1C | 76.43
101 | Cc1cc(-c2cnc(NCc3ccc4c(c3)OCO4)nc2C(C)C)on1 | 24.22
102 | CN(CC(=O)NC1(C)CCS(=O)(=O)C1)Cc1ccc(Br)cc1 (configuration not stated) | -6.576
